Common to all, as to design: species or system human, MV4-11 + K-562 + COLO205 + SK-N-BE2 + OVCAR-8
In assay [1] the test system is CLK4. Conditions: read-out: apparent Kd, compound concentrations: 100 nM and 1000 nM (sheet 'Samples'), n = 1.
For assay [2], the system named is ILK. Conditions: read-out: apparent Kd; compound concentrations: 100 nM and 1000 nM (sheet 'Samples'), CATDS: 0.22050260792915999; n = 1.
For assay [3], the system named is IRAK3. Conditions: read-out: apparent Kd; compound concentrations: 100 nM and 1000 nM (sheet 'Samples'), CATDS: 0.257263100547858; n = 1.
The test system of assay [4] is RET. Conditions: read-out: apparent Kd; compound concentrations: 100 nM and 1000 nM (sheet 'Samples'), CATDS: 0.29305960370360601; n = 1.
Assay [5] relates to CLK1. Conditions: read-out: apparent Kd; compound concentrations: 100 nM and 1000 nM (sheet 'Samples'), CATDS: 0.21092266840342; n = 1.
For assay [6], the system named is DYRK1A. Conditions: read-out: apparent Kd; compound concentrations: 100 nM and 1000 nM (sheet 'Samples'), CATDS: 0.12917753556196801; n = 1.
Assay [7] relates to JAK2. Conditions: read-out: apparent Kd; compound concentrations: 100 nM and 1000 nM (sheet 'Samples'), CATDS: 0.15367863363527601; n = 1.
The test system of assay [8] is PTK2. As to conditions: read-out: apparent Kd; compound concentrations: 100 nM and 1000 nM (sheet 'Samples'), CATDS: 0.76143962131213405; n = 1.
For assay [9], the system named is RPS6KA1. Conditions: read-out: apparent Kd; compound concentrations: 100 nM and 1000 nM (sheet 'Samples'), CATDS: 9.5788061874141406E-2; n = 1.
Assay [10] has as its system RPS6KA3. As to conditions: read-out: apparent Kd; compound concentrations: 100 nM and 1000 nM (sheet 'Samples'), CATDS: 9.4623993582158103E-2; n = 1.
The test system of assay [11] is COX5A. As to conditions: read-out: apparent Kd; compound concentrations: 100 nM and 1000 nM (sheet 'Samples'), CATDS: 4.1546789230528999E-2; n = 1.
Assay [12] has as its system GSK3A. As to conditions: read-out: apparent Kd; compound concentrations: 100 nM and 1000 nM (sheet 'Samples'), CATDS: 6.2645628894546598E-2; n = 1.
In assay [13] the test system is GSK3B. As to conditions: read-out: apparent Kd; compound concentrations: 100 nM and 1000 nM (sheet 'Samples'), CATDS: 5.5933303342936301E-2; n = 1.
For assay [14], the system named is GTPBP4. As to conditions: read-out: apparent Kd; compound concentrations: 100 nM and 1000 nM (sheet 'Samples'), CATDS: 4.05365212601312E-2; n = 1.
Assay [15] relates to LATS1. As to conditions: read-out: apparent Kd; compound concentrations: 100 nM and 1000 nM (sheet 'Samples'), CATDS: 6.4509671540351102E-2; n = 1.
Assay [16] deals with PAK4. Conditions: read-out: apparent Kd; compound concentrations: 100 nM and 1000 nM (sheet 'Samples'), CATDS: 5.9667413912450298E-2; n = 1.
Assay [17] deals with PAK6. Conditions: read-out: apparent Kd; compound concentrations: 100 nM and 1000 nM (sheet 'Samples'), CATDS: 9.5972545463879802E-2; n = 1.
For assay [18], the system named is PKN1. Conditions: read-out: apparent Kd; compound concentrations: 100 nM and 1000 nM (sheet 'Samples'), CATDS: 5.7657473805166601E-2; n = 1.
The test system of assay [19] is PKN2. As to conditions: read-out: apparent Kd; compound concentrations: 100 nM and 1000 nM (sheet 'Samples'), CATDS: 4.3276435854429397E-2; n = 1.
Assay [20] deals with PRKACA. Conditions: read-out: apparent Kd; compound concentrations: 100 nM and 1000 nM (sheet 'Samples'), CATDS: 0.169432353175829; n = 1.
For assay [21], the system named is PRKACB. Conditions: read-out: apparent Kd; compound concentrations: 100 nM and 1000 nM (sheet 'Samples'), CATDS: 0.14426679409785001; n = 1.
For assay [22], the system named is PRKCD. Conditions: read-out: apparent Kd; compound concentrations: 100 nM and 1000 nM (sheet 'Samples'), CATDS: 4.3301317069520798E-2; n = 1.
Assay [23] has as its system PRKCQ. As to conditions: read-out: apparent Kd; compound concentrations: 100 nM and 1000 nM (sheet 'Samples'), CATDS: 0.16159232019623801; n = 1.
Assay [24] relates to PRKG1. Conditions: read-out: apparent Kd; compound concentrations: 100 nM and 1000 nM (sheet 'Samples'), CATDS: 5.6874913121809097E-2; n = 1.
Assay [25] concerns PRKX. Conditions: read-out: apparent Kd; compound concentrations: 100 nM and 1000 nM (sheet 'Samples'), CATDS: 0.106921293671462; n = 1.
Assay [26] deals with ROCK2. As to conditions: read-out: apparent Kd; compound concentrations: 100 nM and 1000 nM (sheet 'Samples'), CATDS: 4.7086778656787398E-2; n = 1.
Assay [27] has as its system CSNK1A1. As to conditions: read-out: apparent Kd; compound concentrations: 100 nM and 1000 nM (sheet 'Samples'), CATDS: 9.6046167396209803E-2; n = 1.
Assay [28] deals with CSNK1D. Conditions: read-out: apparent Kd, compound concentrations: 100 nM and 1000 nM (sheet 'Samples'), n = 1.
The test system of assay [29] is CSNK1E. As to conditions: read-out: apparent Kd, compound concentrations: 100 nM and 1000 nM (sheet 'Samples'), n = 1.
The test system of assay [30] is MAPK11. Conditions: read-out: apparent Kd; compound concentrations: 100 nM and 1000 nM (sheet 'Samples'), CATDS: 9.0675457178051394E-2; n = 1.
The test system of assay [31] is MAPK14. As to conditions: read-out: apparent Kd, compound concentrations: 100 nM and 1000 nM (sheet 'Samples'), n = 1.
For assay [32], the system named is MAPKAPK2. As to conditions: read-out: apparent Kd, compound concentrations: 100 nM and 1000 nM (sheet 'Samples'), n = 1.
The test system of assay [33] is RIPK2. Conditions: read-out: apparent Kd; compound concentrations: 100 nM and 1000 nM (sheet 'Samples'), CATDS: 0.10111059470888201; n = 1.
For assay [34], the system named is DCTPP1. Conditions: read-out: apparent Kd; compound concentrations:100 nM and 1000 nM (sheet 'Samples'); n = 1.
Assay [35] deals with NLK. Conditions: read-out: apparent Kd; compound concentrations:100 nM and 1000 nM (sheet 'Samples'); n = 1.
In assay [36] the test system is PDXK. Conditions: read-out: apparent Kd; compound concentrations:100 nM and 1000 nM (sheet 'Samples'); n = 1.
For assay [37], the system named is PIK3C3. As to conditions: read-out: apparent Kd; compound concentrations:100 nM and 1000 nM (sheet 'Samples'); n = 1.
Assay [38] deals with PIK3CB. Conditions: read-out: apparent Kd; compound concentrations:100 nM and 1000 nM (sheet 'Samples'); n = 1.
The subject of assay [39] is PIK3CD. Conditions: read-out: apparent Kd; compound concentrations:100 nM and 1000 nM (sheet 'Samples'); n = 1.

Each structure is given as a SMILES string. Where two headings read alike, the source gives them in different places.

Take `COc1cc(/C=N/Nc2ncnc3c2cnn3C(C)C)ccc1O` [GW644007X]: the potency estimated from few doses in assay [1] (CATDS: 0.240063768784822) was 1750 nM; in assay [2] it was 2110 nM; in assay [3], 1520 nM; in assay [4], 1190 nM.
Take `CCCNC(=O)c1ccc(Nc2ncc(C(F)(F)F)c(Nc3ccccc3C(C)=O)n2)c(Br)c1` [BI00801818]: the potency estimated from few doses in assay [5] is 154 nM; in assay [1] (CATDS: 0.13004922294711499) it was 524 nM; in assay [6], 534 nM; in [7], 330 nM; in [8] it was 11.3 nM; in [9], 1590 nM. In assay [10], the potency estimated from few doses is 1690 nM.
For the compound `CCn1c(-c2nonc2N)nc2c(C#CC(C)(C)O)nc(OC[C@H](N)c3ccccc3)cc21` [GSK943949A], the potency estimated from few doses in assay [11] was 1670 nM; in [12], 424 nM; in [13] it was 576 nM; in assay [14], 1880 nM; in assay [15], 394 nM; in assay [16] it was 482 nM. For the same compound, the potency estimated from few doses in [17] was 167 nM; in [18] it was 529 nM; in assay [19], 1390 nM; in assay [20], 64.8 nM; in assay [21], 82.7 nM; in assay [22], 1390 nM. The potency estimated from few doses was 69.5 nM in [23], 549 nM in [24], 137 nM in [25] and 999 nM in assay [26].
As to `CC1(C)CC(n2cnc(-c3ccc(F)cc3)c2-c2ccnc(N)n2)CC(C)(C)N1` [SB-221466], the potency estimated from few doses in [27] was 694 nM; in assay [28] (CATDS: 0.25228114630202902), 37.6 nM; in [29] (CATDS: 0.19281480161649001) it was 65.4 nM; in [30], 958 nM; in assay [31] (CATDS: 0.38213111916194098), 18.8 nM; in [32] (CATDS: 0.16941172485113901), 89.6 nM. In assay [33], the potency estimated from few doses was 537 nM.
For `Cc1nccc(-c2c(-c3ccc(F)cc3)ncn2CCCN2CCOCC2)n1.Cl` [SB-282975-A], the potency estimated from few doses in assay [28] (CATDS: 0.65749239951041605) was 74.7 nM; in assay [29] (CATDS: 0.24800542383641) it was 505 nM; in [31] (CATDS: 0.18964189775036899) it was 1100 nM; in assay [32] (CATDS: 0.19328139808162401) it was 1030 nM.
`O=c1cc(N2CCOCC2)nc2n(Cc3cccc(Cl)c3Cl)c(C3CC3)nn12` [GSK2358994A]: the potency estimated from few doses in assay [34] is 1200 nM; in assay [35] it was 2260 nM; in assay [36], 1950 nM; in assay [37] it was 9.02 nM; in [38], 3.64 nM; in assay [39] it was 14.2 nM.

The record behind these values is publication PMC11062922 (Nature Chemical Biology, 2023).
